Results from PubChem BioAssay AID651724 (National Center for Advancing Translational Sciences (NCATS), 2012).
The campaign covered roughly 340,000 compounds. About 1,700 (0.5%) were called active. Not shown: some 2% with an inconclusive outcome. Rule as the data show it: active = activity change below about -65%; inconclusive = mostly about -30% to -63%; inactive = weaker than that. For the sample, actives were picked, then their nearest neighbours and some compounds at random.

Test system: CtBP / adenovirus E1A interaction (AlphaScreen)
Test: qHTS Assay for Inhibitors of the CtBP/E1A Interaction
Settings: AlphaScreen GST-E1A/His-CtBP binding, 1536-well; stronger effect = lower value
Summary of the method: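 Homogeneous bead-based format: GST-tagged E1A captured on glutathione donor beads, His-tagged CtBP on nickel acceptor beads; compounds precede bead addition by 2 h at 37 °C.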
% is scaled to controls: 0 for no effect and ±100 for the full control effect.

Structure (SMILES) | activity change
Cc1nc2ccccc2nc1N/N=C/c1ccc(O)cc1O | -92.6% (active)
COc1ccc(C=C2CCC3C(CCCC34OCCO4)C2=O)cc1 (centres undefined) | -0.25% (inactive)
CCOc1cc(/C=N/n2cnnc2)c(Br)cc1O | -6.92% (inactive)
COc1cccc(/C=N/Nc2ncc(C(F)(F)F)cc2Cl)c1O | -98.2% (active)
Cc1ccc(CN2CCN(c3ncccn3)CC2)c(C)c1 | -0.239% (inactive)
COc1ccc(C(C(=O)NCc2ccccc2)n2c(=O)c(-c3ccccc3)nc3ccccc32)cc1 (centres undefined) | 0% (inactive)
COc1ccc2ccccc2c1/C=N/NC(=O)c1cc(C)[nH]n1 | -8.94% (inactive)
COCC1CCCCN1C(=O)c1cc(COc2ccc(C)c(C)c2)on1 (centres undefined) | -0.436% (inactive)
O=C(CSc1nnc(-c2ccncc2)o1)Nc1cccc(Cl)c1 | 6.8% (inactive)
O=C(CSc1nc2ccccc2o1)N1CCN(c2ccc(Cl)cc2)CC1 | -0.51% (inactive)
CC(O)(c1cccc(F)c1)c1nc(-c2ccc3c(c2)OCO3)cs1 (centres undefined) | 0.33% (inactive)
COc1ccccc1N1CCN(/N=C/c2ccc(O)cc2O)CC1 | -7.8% (inactive)
Cc1cc(Br)cn2c(Cc3ccccc3C(F)(F)F)c(C3CCCCC3)nc12 | -6.97% (inactive)
Cc1cc(NC(=O)CSc2ncc(C(F)(F)F)cc2Cl)no1 | -2.36% (inactive)
COc1ccc(OCC(=O)Nc2ccc(NC(=O)c3ccco3)c(C)c2)cc1 | -2.52% (inactive)
C/C(=N\NC(=O)c1ccccc1F)c1ccccn1 | -97.9% (active)
Nc1cccc(-c2cncc(N3CCN(Cc4ccccn4)CC3)n2)c1 | 1.71% (inactive)
C[C@@H]1CN([C@@H](C)CO)C(=O)c2cc(Br)cnc2O[C@H]1CN(C)Cc1ccc(-c2ccccc2)cc1 | -2.2% (inactive)
CCOC(=O)C=Cc1ccc(C(=O)OCC)[nH]1 | 1.94% (inactive)
COc1ccc(C(=O)Nc2c(N)nc(SCC(=O)Nc3ccc(C(C)=O)cc3)[nH]c2=O)cc1 | -2.12% (inactive)
Cc1ccc(NC(=O)c2nc[nH]c2C(=O)N[C@@H](CCCCNC(=O)OC(C)(C)C)C(=O)OC(C)(C)C)cc1 | -1.82% (inactive)
CCOC(=O)N1CCN(C(c2cccnc2)c2ccc3cccnc3c2O)CC1 (centres undefined) | -91.9% (active)
Cc1nn(Cc2ccc(Cl)cc2)c(Cl)c1/C=N/NC(=O)c1cccnc1 | -0.89% (inactive)
O=C(CN1C(=O)C2C3C=CC(C3)C2C1=O)Nc1nc(-c2ccccn2)cs1 (centres undefined) | -80.4% (active)
COc1ccc(-c2ccc(CN3C(CC(C)C)C(=O)N(Cc4cn(CC5CCCCC5)nn4)CCS3(=O)=O)cc2)cc1 (centres undefined) | -0.831% (inactive)
CCOc1ccc(CCN2C(=S)N([C@@H](CC(C)C)CN3CCC[C@@H]3CN3C(=S)NC[C@@H]3Cc3ccc(O)cc3)C[C@@H]2CC(C)C)cc1 | -10.9% (inactive)

Structure (SMILES) | activity change
CC(C)Nc1ncnc2c1ncn2[C@H]1CN(Cc2ccncc2)C[C@@H](CO)O1 | 4.17% (inactive)
CCCCn1nnnc1C(c1cc2ccccc2o1)N(C)Cc1ccc(Cl)c(Cl)c1 (centres undefined) | 13.3% (inactive)
CCN(CC)CCCN=Cc1c(O)n(-c2ccc(C)cc2)c(=O)c2ccccc12 | -3% (inactive)
COc1cccc(NC(=S)NCCCN2CCOCC2)c1 | 5.66% (inactive)
Cc1ccc(-n2ncc3c(Nc4cccc(C(=O)O)c4)ncnc32)cc1 | -74.4% (active)
Cc1ccc(C(=O)Nc2ccc3c(c2)OCO3)cc1S(=O)(=O)N1CCCCC1 | -66.6% (active)
Oc1c(CN2CCN(c3ccc(F)cc3)CC2)cc(Cl)c2cccnc12 | -85.8% (active)
CCOc1cccc(/C=N/N2C(=O)CSC2=S)c1O | -92.9% (active)
O=C(NCCOc1ccccc1)c1ccccc1F | 0.486% (inactive)
C=CCOCCN(C)C1=NS(=O)(=O)c2ccccc21 | 0.314% (inactive)
CN(C)C(CNC(=O)c1cc(Br)c(Br)s1)c1ccco1 (centres undefined) | 0.728% (inactive)
CCc1nc2ccc(C(=O)Nc3cccc(OC)c3)cn2c1N(CCC(C)C)CCN(C)C | -9.75% (inactive)
CCCCN(C=O)c1c(CC)nc2c(OCCC3CCCCC3)cccn12 | -11% (inactive)
COc1ccc(C(=O)NCC(=O)N/N=C/c2cccnc2)cc1 | 11.7% (inactive)
Cc1noc(C)c1-c1ccc(C(=O)NCc2ccncc2)c2occc12 | -17.7% (inactive)
Cc1ccc(-c2cnc(C(O)c3cccc(C)c3C)[nH]2)cc1 (centres undefined) | -4.55% (inactive)
COc1ccc(NC(=O)CCNC(=O)Cn2cnc3sc4c(c3c2=O)CCCC4)cc1OC | 0.477% (inactive)
O=C(NCCN1C(=O)C2C3C=CC(C3)C2C1=O)Nc1ccccn1 (centres undefined) | -15.4% (inactive)
COc1cc2ccc(C(C)=O)c(O)c2cc1OC | 3.1% (inactive)
COc1ccc(CN2CCC(C)(Oc3cccc(F)c3)C2)c2ccccc12 (centres undefined) | -13.7% (inactive)
Cc1ccc(NC(=O)C2CC(=O)N(c3ccc4c(c3)OCCO4)C2)cc1S(=O)(=O)N1CCCCCC1 (centres undefined) | -5.1% (inactive)
CC1CCCC(NC(=O)COC(=O)c2ccccc2C(=O)N(C)C2CCCCC2)C1C (centres undefined) | -2.61% (inactive)
Cc1cc(C(=O)N/N=C/c2cc([N+](=O)[O-])cc(C)c2O)n[nH]1 | -87.9% (active)
Cc1ccc(S(=O)(=O)n2oc(=O)c(C3CCCCC3)c2N)cc1 | -69.5% (active)
Oc1ccc(-c2nc3ccccc3nc2-c2ccc(O)cc2O)c(O)c1 | -12.2% (inactive)
Cc1nnc(N/N=C/c2ccccn2)[nH]c1=O | -90.3% (active)

Structure (SMILES) | activity change
C/C(CC(=O)Nc1ccc(N(C)C)cc1)=N\NC(=O)c1ccccc1F | -8.83% (inactive)
CC(C)c1c(C(=O)N/N=C/c2ccccc2C(=O)O)nnn1-c1nonc1N | 18.7% (inactive)
COc1cccc(-n2c(SCC(=O)NC3CCCCC3)nc3n[nH]c(C)c3c2=N)c1 | -66.5% (active)
CC(C)N=C1CCCC1C(=S)SSC(=S)C1CCCC1=NC(C)C (centres undefined) | -5.04% (inactive)
CC(C)(C)OC(=O)NCCCCCNC(=O)c1[nH]cnc1C(=O)Nc1nccs1 | -77% (active)
Cc1ccc(NC(=O)/C(=C/c2ccc([N+](=O)[O-])cc2)NC(=O)c2ccccc2)cc1 | 4.11% (inactive)
CC1(C(=O)NS(=O)(=O)c2ccc(Cl)cc2)CCN1C(=O)CC1CCCC1 (centres undefined) | 2.24% (inactive)
O=C(CC(CC(=O)c1ccccc1)c1ccco1)c1ccccc1 | 4.89% (inactive)
Cc1onc(-c2ccccc2)c1-c1nnc(COC(=O)c2ccc(N(C)C)cc2)o1 | 2.13% (inactive)
O=C1c2ccccc2C(=O)N1CCCCCCN1C(=O)c2ccccc2C1=O | 6.03% (inactive)
O=c1[nH]c(NCCO)nnc1Cc1ccc(Cl)cc1 | 0.739% (inactive)
O=C(N/N=C/c1ccccn1)C12CC3CC(CC(C3)C1)C2 | 1.59% (inactive)
O=C1c2ccccc2C(=O)c2c1cccc2N1CCN(CCO)CC1 | -25.7% (inactive)
O=C(Nc1ccc2c(c1)OCCO2)C(C1CC1)N1CCC(Cc2ccccc2)CC1 (centres undefined) | -10.3% (inactive)
CCOC(=O)c1cc(-c2sc(NC(=O)c3ccccc3)nc2C)n(-c2ccc(Br)cc2)n1 | 0% (inactive)
COc1ccc(CCNS(=O)(=O)c2cccc3cccnc23)cc1OC | -9.76% (inactive)
Cc1ccc(NC(=O)CSc2nnc(CNC(=O)c3ccccc3F)o2)cc1Cl | -15.1% (inactive)
O=c1[nH][nH]c2c1[C@H](c1ccc(Cl)cc1)O[C@H](CCc1ccccc1)C2 | 1.98% (inactive)
CC(C)(C)C(=O)CSc1nc2ccccc2o1 | 11.1% (inactive)
Cc1ccc(S(=O)(=O)N2C[C@H]3n4c(=O)ccc(=O)n4C[C@H](OC(=O)NC4CCCC4)[C@@]3(O)C2)cc1 | 2.31% (inactive)
COC(=O)[C@]12CCCCC=C1N(CCC1=CCCCC1)C(=O)[C@H](CC(=O)N1CCSCC1)C2 | -7.56% (inactive)
O=C(Cn1ncc2c3ccccc3n(Cc3ccccc3)c2c1=O)NCc1ccccn1 | -0.706% (inactive)
CCOc1ccc(N2C(=O)CSC2=NC#N)cc1 | -0.654% (inactive)
COc1ccc(CC(=O)N/N=C(\C)c2ccccn2)cc1 | -73.3% (active)
Oc1ccc(N=Nc2nccs2)c(O)c1 | -92.5% (active)
Cc1cc([N+](=O)[O-])ccc1NC1CCCC1 | -0.0944% (inactive)

Structure (SMILES) | activity change
Cc1ccsc1C(=O)N/N=C/c1ccc([N+](=O)[O-])cc1 | -4.19% (inactive)
CC(=O)Nc1cc(-c2ccccc2F)cn2c(-c3cccc(C(F)(F)F)c3)cnc12 | -8.33% (inactive)
C/C(=N\NC(=O)c1ccoc1C)c1ccccc1O | -25.9% (inactive)
CCOC(=O)N1CCN(C(=O)C[C@@H]2C[C@@]3(C(=O)OC)CCCCC=C3N(CCC3=CCCCC3)C2=O)CC1 | -2.03% (inactive)
CCOc1ccc(-n2c(O)c(/C=N/Nc3nc(C)cc(C)n3)c3ccccc3c2=O)cc1 | -6.77% (inactive)
CCCCCCN1CCN(C2CN(Cc3cn(CCCCCC)nn3)S(=O)(=O)C2)CC1 (centres undefined) | 0.678% (inactive)
COc1ccc(/C=N/Nc2ncnc3sc4c(c23)CCCC4)cc1O | -87.1% (active)
CCCC/C=C/c1cccc2nncn12 | 2.58% (inactive)
COCCCNc1ccn2nc(-c3ccc(CC(C)C)cc3)cc2n1 | 4.88% (inactive)
CCCCCc1c(-c2cccc(Br)c2)ncn1CCc1ccccc1OC | -0.685% (inactive)
O=C(OCC(=O)N1CCCC1)c1ccc(Cl)nc1 | 2.13% (inactive)
Cc1cccc(C)c1NC(=S)N1CCCCCC1 | 3.43% (inactive)
O=C(Nc1ccccc1)/C(=C\c1ccco1)NC(=O)c1ccco1 | 0.317% (inactive)
Cc1cc(C(=O)N/N=C/c2ccccn2)c2ccccc2n1 | -14.7% (inactive)
NC(=O)N/N=C\c1cccs1 | -12.4% (inactive)
Cc1cc(NC(=O)CSc2nnc(-c3ccc(Cl)s3)o2)no1 | -93.2% (active)
Cc1cccc(C(=O)C(O)(c2ccccc2)C2CCCCC2=O)c1 (centres undefined) | 3.76% (inactive)
CCOC(=O)c1cc(-c2sc(NC(=O)c3ccccc3)nc2C)n(Cc2ccccc2)n1 | 0.44% (inactive)
CNC(=S)N1CCN(c2ccccn2)CC1 | 5.96% (inactive)
Cc1ccc(Nc2cc(C)nc3c(C)ccc([N+](=O)[O-])c23)cc1 | -66.7% (active)
O=C(OCC(=O)N1CCCCCC1)c1ccc(Cl)nc1 | -1.48% (inactive)
O=C(CSc1nc2ccccc2o1)N1CCN(c2ccccc2)CC1 | -3.28% (inactive)
NC(=O)NC(CC(=O)NNC(=O)c1ccccn1)c1ccc(Cl)cc1 (centres undefined) | -76% (active)
CCCOc1ccc(F)cc1-c1cc(C(=O)Nc2ccc(F)c(Cl)c2)[nH]n1 | 2.38% (inactive)
COc1cccc(NC(=O)CN(C)C(=O)c2cc(Cl)nc3ccccc23)c1 | -3.92% (inactive)
CCCCCCCN=C(C)c1ccccc1O | 2.02% (inactive)
